Data from PubChem BioAssay (NCI).
This is part of a sample that, as a whole, favours compounds with a hit. Of some 83,000 tested, about 20% had one in any assay.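 Compound tested at a single concentration for 48 hours in 96-well plates; a percent growth value below 10 was scored as active.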 Values without a mark were called inactive. Calls of active or inactive are those of the source.

Key:
Test in all cases: NCI-60 one-dose screen, 48 h (100 = growth as untreated, 0 = no growth, -100 = all killed)
Conditions in all cases: 10 µM unless noted
[1] = test system: DU-145 prostate
[2] = test system: K-562 leukemia
[3] = test system: MALME-3M melanoma
[4] = test system: MDA-MB-231 breast
[5] = test system: RXF 393 renal
[6] = test system: SF-268 CNS
[7] = test system: SF-295 CNS
[8] = test system: SF-539 CNS
[9] = test system: UACC-257 melanoma
[10] = test system: M14 melanoma
[11] = test system: HCT-15 colon
[12] = test system: HT29 colon
[13] = test system: SNB-75 CNS
[14] = test system: SNB-19 CNS
[15] = test system: U251 CNS
[16] = test system: PC-3 prostate
[17] = test system: SK-MEL-5 melanoma
[18] = test system: UACC-62 melanoma
[19] = test system: LOX IMVI melanoma
[20] = test system: SK-MEL-28 melanoma

| Compound | growth [1] | growth [2] | growth [3] | growth [4] | growth [5] | growth [6] | growth [7] | growth [8] | growth [9] | growth [10] | growth [11] | growth [12] | growth [13] | growth [14] | growth [15] | growth [16] | growth [17] | growth [18] | growth [19] | growth [20] |
| --- | --- | --- | --- | --- | --- | --- | --- | --- | --- | --- | --- | --- | --- | --- | --- | --- | --- | --- | --- | --- |
| COc1cccc(NC(=O)Nc2ccc(Oc3ncnc4[nH]c(C)c(C)c34)cc2)c1 | 91.9% | 83.7% | 114% | 97.1% | 109% | 81.3% | 91.7% | 64.6% | 97.7% | 100% | 87.9% | 75.4% | 87.2% | 89.7% | 76.9% | 80.8% | 88% | 74.2% | -54.9% (active) | 103% |
| O=C1Nc2ccc(Cl)cc2/C1=N/c1nc(-c2ccc(Cl)cc2)cs1 | 26.2% | 5.94% (active) | 22.2% | -22.8% (active) | -19.7% (active) | 21.6% | 14.3% | -6.26% (active) | -2.07% (active) | 1.32% (active) | 26.7% | -0.232% (active) | 26.2% | 10.8% | -3.58% (active) | 2.97% (active) | 8.24% (active) | -46.6% (active) | -7.47% (active) | 16.3% |
| CN1CC=C(c2cc(NC(=O)Nc3ccc(Oc4ccnc(NC(=O)C5CC5)c4)c(F)c3)cc(C(F)(F)F)c2)CC1 | 9.52% (active) | -12.2% (active) | -32.5% (active) | -11.8% (active) | -27.4% (active) | -1.76% (active) | -9.64% (active) | -47.9% (active) | -0.573% (active) | -38.3% (active) | 5.35% (active) | -13.6% (active) | -76.4% (active) | 2.04% (active) | -1.77% (active) | 3.71% (active) | -43.9% (active) | -22.1% (active) | -46.5% (active) | -1.25% (active) |
| CCOC(=O)c1c(C)nc2c(c1N)/C(=C/c1cccs1)C(=O)N2Cc1ccccc1 | 62% | 34.7% | 85.1% | 55.4% | 40% | 74.7% | 88% | 90.7% | 74% | 73.8% | 19.5% | 57.3% | 72.6% | 68.1% | 49.8% | 51.8% | 83.8% | 67.6% | 36.4% | 90.2% |
| COc1cc(C2=NN(C=O)C(c3cccc(Nc4ccnc5cc(C(F)(F)F)ccc45)c3)C2)cc(OC)c1OC (stereo not given) | 40% | 37.8% | 86.3% | 58.1% | 72.4% | 46.6% | 65.2% | 77% | 81.2% | 15.4% | 49.2% | 15.3% | 77.7% | 64.2% | 55.8% | 31.7% | 43% | 75.4% | 43.1% | 50.6% |
| Cc1cc(C)nc(NS(=O)(=O)c2ccc(Nc3ccc4c5c(n(CCCN(C)C)c(=O)c4c3)-c3ccccc3C5=O)cc2)n1 | 69% | 74.7% | 102% | 108% | 115% | 77.9% | 83.3% | 96.3% | 108% | 89.8% | 90.3% | 74.8% | 79.5% | 91% | 75.3% | 86.3% | 85.6% | 93.3% | 72.6% | 117% |
| CSc1nc(-c2ccco2)c2c(N)[nH]nc2n1 | 102% | 85.6% | 119% | 99.1% | 118% | 104% | 102% | 97.5% | 129% | 120% | 102% | 93.6% | 103% | 110% | 103% | 101% | 100% | 92.2% | 92.3% | 112% |
| C=C1C(=O)O[C@H]2[C@H]1CC/C(COC(=O)NCc1nc3ccccc3[nH]1)=C\CC[C@@]1(C)O[C@@H]21 | 80.1% | 24.7% | 86.8% | 90.8% | 67.2% | 105% | 106% | 77.9% | 94.9% | 77.5% | 103% | 63.8% | 91.9% | 98.6% | 92.9% | 85.6% | 97% | 80% | 75.9% | 73.1% |
| c1cc(CNC23CC4CC(CC(C4)C2)C3)cc(C[N+](Cc2cccc(CNC34CC5CC(CC(C5)C3)C4)c2)(Cc2cccc(CNC34CC5CC(CC(C5)C3)C4)c2)Cc2cccc(CNC34CC5CC(CC(C5)C3)C4)c2)c1 (stereo not given) | -4.07% [42 µM] (active) | 4.99% [42 µM] (active) | 6.44% [42 µM] (active) | 16.7% [42 µM] | 4.56% [42 µM] (active) | 26.9% [42 µM] | 54.4% [42 µM] | 16.9% [42 µM] | 41.5% [42 µM] | 24.3% [42 µM] | 3.19% [42 µM] (active) | -5.66% [42 µM] (active) | 36.9% [42 µM] | 31.2% [42 µM] | 11.6% [42 µM] | 43% [42 µM] | 23.1% [42 µM] | 30.3% [42 µM] | -4.47% [42 µM] (active) | 51.5% [42 µM] |
| CC(=O)c1c(OCC#N)ccc2c(C)cc(=O)oc12 | 114% | 69% | 116% | 104% | 106% | 110% | 125% | 105% | 133% | 102% | 102% | 117% | 103% | 97.2% | 94.9% | 87.2% | 104% | 96.5% | 100% | 93% |
| CC(=O)[C@@H]1CC[C@]2(C(=O)O)CC[C@]3(C)[C@H](CC[C@@H]4[C@@]5(C)Cc6c([nH]c7ccccc67)C(C)(C)[C@@H]5CC[C@]43C)[C@@H]12 | 59.4% | 37.8% | 96.1% | 83% | 73.2% | 63.4% | 36% | 74.3% | 84.2% | 78.7% | 44.3% | 68.6% | 94.7% | 70.2% | 45% | 40.7% | 71.8% | 67.9% | 50.1% | 78.5% |
| CCCNc1nc(C)[nH]c(=O)c1S | 91.3% | 95% | 112% | 103% | 118% | 101% | 119% | 115% | 108% | 109% | 96.5% | 108% | 91.2% | 93.1% | 95% | 87.4% | 110% | 113% | 91% | 114% |
| CCCCn1c(=O)c(/C=C/C(=O)/C=C/c2ccc(OC)cc2)cc2cc(Cl)ccc21 | 53.5% | 25.2% | 119% | 83.8% | 84.5% | 42.6% | 19.9% | 91.8% | 92.1% | 95% | 27.5% | 9.75% (active) | 84.9% | 47.5% | -13.4% (active) | 39.5% | 78.9% | 76.2% | 9.25% (active) | 115% |
| COc1cc2cc(c1Cl)N(C)C(=O)C[C@H](OC(=O)[C@H](C)N(C)C(=O)CCS)C[C@]1(C)O[C@H]1[C@H](C)[C@@H]1C[C@@](O)(NC(=O)O1)[C@H](OC)/C=C/C=C(\C)C2 | 2.17% (active) | 11.7% | 64.3% | 17.8% | 43.6% | 37.1% | 3.96% (active) | -17.1% (active) | 69.3% | 1.73% (active) | 11.2% | 0.342% (active) | 21% | 34% | 10.2% | 22% | -33.1% (active) | 36.8% | 13.6% | 57.2% |
